In the library only some 2.4% were active in any assay of this set; here they are far more common.
Mcl1-Bid inh – Mcl-1/Bid interaction inhibition; Q07820; TR-FRET Mcl-1/Bid-Dy647 peptide binding, 1536-well; inhibition, % at 21.7 µM; 220,000 compounds, 0.97% hits;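 active means compounds that cut the binding signal by more than half at the single screening dose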;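 further: His-tagged Mcl-1 with europium anti-His antibody binding Bid BH3 peptide; 0% = Mcl-1 plus peptide wells and 100% = peptide-only wells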
Target sequence (Q07820 whole entry, looked up): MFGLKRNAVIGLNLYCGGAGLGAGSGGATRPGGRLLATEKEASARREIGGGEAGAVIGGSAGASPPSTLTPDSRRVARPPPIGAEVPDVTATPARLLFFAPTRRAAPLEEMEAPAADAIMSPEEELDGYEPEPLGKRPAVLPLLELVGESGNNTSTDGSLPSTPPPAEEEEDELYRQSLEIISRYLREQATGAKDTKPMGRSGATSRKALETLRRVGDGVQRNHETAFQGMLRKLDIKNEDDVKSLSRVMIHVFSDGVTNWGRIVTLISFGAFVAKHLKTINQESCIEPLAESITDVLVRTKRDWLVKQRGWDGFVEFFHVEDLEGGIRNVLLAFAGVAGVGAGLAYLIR
zVAD death inh – L929 zVAD cell death inhibition; viability rescue, % at 10 µM; L929 zVAD necroptosis rescue, ATP luminescence, 24 h; with zVAD 60 µM; 220,000 compounds, 0.38% hits;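 active means activation, scaled between plate controls, above about 75%, limit read from the data; inactive means activation under that limit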;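 further: 0% = zVAD with DMSO and 100% = DMSO alone without zVAD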
Bim-Mcl-1 – inhibitors of Bim-Mcl-1 interaction, human; Q07820; Bead-based flow cytometry, Bim peptide-Mcl-1 binding; inhibition, % at 10 µM; 190,000 compounds, 0.1% hits; in the data active means inhibition above about 40%;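 further: 0% = no compound tracer wells and 100% = peptide blocker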
MCL1-BIM inh – disrupts human MCL1 binding to BIM-BH3 peptide | 320,000 compounds, 0.68% hits | inhibition, % at 10.9 µM | GST-MCL1 / FITC-Bim-BH3 fluorescence polarization | Q07820 | AID 2057;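 active means inhibition above the mean inhibition of all tested compounds plus 3 SD, set per campaign, cut at about 40% in these data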;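 further: 0% = DMSO wells and 100% = unlabeled Bim-BH3 peptide control; higher means more loss of mP so more displacement of Bim peptide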
TNF death inh – TNF-alpha cell death inhibition in Jurkat FADD-/- cells; Jurkat FADD-/- TNF necroptosis rescue, ATP luminescence, 24 h; 0 = TNF only, 100 = no-TNF cells; activation (protection from cell death), % at 10 µM; 220,000 compounds, 0.068% hits; AID 463075;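 active means activation, meaning protection from cell death, of at least 50% relative to plate controls; inactive means activation below 50%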;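 further: necroptosis triggered by 40 ng/mL TNF-alpha added together with compound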
Mcl1-Noxa inh – disrupts binding of human Mcl-1 to Noxa peptide; Q07820; TR-FRET Mcl-1/Noxa peptide binding, 2 h; inhibition, % at 21.7 µM; 220,000 compounds, 1.5% hits;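 active means compounds that cut the protein-peptide binding signal by more than 50% relative to plate controls in a single-dose test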;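 further: His-tagged Mcl-1 with rhodamine Noxa BH3 peptide and terbium anti-His antibody; 0% = Mcl-1 plus Noxa peptide wells and 100% = peptide-only wells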
* marks the source's active call; other numbers are inactive results; x = no result shown.

SMILES | Mcl1-Bid inh | zVAD death inh | Bim-Mcl-1 | MCL1-BIM inh | TNF death inh | Mcl1-Noxa inh
Cc1ccc(S(=O)(=O)Nc2c(C)nn(C)c2C)c(C)c1 | x | x | x | 1 | x | x
O=C(NN1C(=O)/C(=C/c2cc([N+](=O)[O-])ccc2O)SC1=S)c1ccccc1O | x | x | x | 55* | x | x
CCN1/C(=C/c2ccc3cc(C)ccc3[n+]2CC)Sc2cc(C)ccc21 | -20 | 2 | 4 | x | -19 | 8
COC(=O)c1[nH]c2ccc(Cl)cc2c1NC(=O)Oc1ccccc1 | -45 | 0 | -6 | 0 | -2 | 51*
Cc1cc(C)n(CCCN2C(=O)c3cccc4cccc(c34)C2=O)n1 | 9 | 0 | 0 | 8 | 0 | 10
COc1ccc(/C=N/NC(=O)C2C3CCCCC32C)cc1OC (stereo not drawn) | -12 | 24 | 0 | -1 | 2 | 7
O=C(O)C1(S(=O)(=O)c2ccc(Cl)cc2)CCC1 | x | x | x | -6 | x | x
O=C1c2ccccc2C(=O)c2c1cccc2N1CCCC1 | -60 | 0 | -2 | 21 | -1 | 17
O=C(O)CCN1C(=O)/C(=C\c2ccc(OCc3ccccc3)c(OCc3ccccc3)c2)SC1=S | x | x | x | 4 | x | x
CCCCCCCC1c2c(c(C)c(C)oc2=O)Oc2c(C)c(C)oc(=O)c21 | x | x | x | -1 | x | x
CCCCn1c(O)c(N=NC(=O)c2ccccc2NS(=O)(=O)c2cccs2)c2ccccc21 | -37 | 1 | 0 | 16 | 0 | 8
COc1ccc(NC(=O)NC2(C(=O)N3CCCCC3)CCCCC2)cc1 | x | x | x | 2 | x | x
Cc1ccc(S(=O)(=O)CCC(=O)OCC(=O)Nc2ncc(Cl)cc2Cl)cc1 | 87* | 0 | -1 | 17 | 1 | 8
Cc1ccc(S(=O)(=O)N2CCN(C(=O)c3cc(C4CC4)nc4c3cnn4C(C)C)CC2)cc1 | x | x | x | -21 | x | x
Cc1cc(Br)ccc1SCC(=O)OCC(=O)NCc1ccco1 | -26 | -1 | x | 31 | -1 | 55*
NS(=O)(=O)c1ccc(NC(=O)c2ccc(-c3ccccc3)cc2)cc1 | 28 | 2 | 5 | x | 2 | -63
CN1c2ccccc2C(C)(C)C12C=Nc1c(ccc3ccccc13)O2 (stereo not drawn) | -13 | 0 | 0 | 43* | -1 | 13
Cc1ccc(C)c(NC(=O)c2cnn3ccccc23)c1 | -22 | 85* | 2 | -8 | -1 | -11
O=[N+]([O-])c1cc(Cl)c(O)c2ncccc12 | -33 | -1 | 0 | x | 1 | 70*
CCS(=O)(=O)c1nn2c(N)c(/C=C3/C=CC(=O)C(OC)=C3)c(=O)nc2s1 | -42 | 1 | 0 | -33 | 0 | 58*
Cc1ccc(S(=O)(=O)NCCc2nc3ccccc3[nH]2)cc1 | x | x | x | 7 | x | x
Cc1cccn2c(=O)c3cc(C(=O)NCc4cccnc4)c(=N)n(C(C)C)c3nc12 | -58 | -1 | 2 | 14 | 0 | 6
COc1ccc(NC(=O)c2oc3ccccc3c2NC(=O)C2CC2)cc1 | -7 | 0 | 1 | 1 | 0 | 10
Cc1ccc(C)c(N2CCN(c3ncccc3[N+](=O)[O-])CC2)c1 | x | x | x | -1 | x | x
Oc1ccc(/C=N/NC(=S)Nc2cccnc2)c(O)c1O | -3 | -1 | x | x | -6 | 102*
SMILES | Mcl1-Bid inh | zVAD death inh | Bim-Mcl-1 | MCL1-BIM inh | TNF death inh | Mcl1-Noxa inh
CC(Sc1nnc(-c2ccncc2)n1-c1ccc(F)cc1)C(=O)NC1CC1 (stereo not drawn) | x | x | x | -2 | x | x
CCOC(=O)Cc1nnc(Nc2cccc(C)c2)c2ccccc12 | 64* | 1 | -5 | -1 | 0 | -26
COc1cc(/C=N/NC(=O)CSc2n[nH]c(=O)[nH]c2=O)cc(OC)c1O | -34 | 2 | 8 | 10 | -1 | 61*
COc1ccc(NC(=O)CSc2nnc(-c3ccco3)c(-c3ccco3)n2)cc1OC | x | x | x | 8 | x | x
O=C1/C(=C/c2ccc([N+](=O)[O-])cc2)C=C(c2ccccc2)N1c1ccc(O)cc1 | 6 | 0 | -3 | 2 | -6 | 60*
CCOC(=O)c1snc(-c2ccc(F)cc2)c1N | -18 | 1 | 66* | 4 | -1 | -9
Cc1ncc(CO)c(/C=N/NC(=S)Nc2ccc(F)cc2)c1O | -115 | 1 | -7 | 12 | -10 | 37
Cc1cccc(C)c1NC(=O)CN(C)C(=O)[C@H](C)NC(=O)c1ccco1 | x | x | x | -3 | x | x
COc1ccc(-c2nc(-n3c(C)c(C(C)=O)c(C(C)=O)c3C)sc2C)cc1 | 98* | 0 | -2 | 2 | -1 | 12
O=C1/C(=C/c2ccc(O)c(O)c2)Oc2cc(O)ccc21 | -83 | 13 | x | 0 | -2 | 75*
CN1C(=O)/C(=C/c2cccc(Cl)c2)Sc2ccc(C(=O)N3CCCC3)cc21 | x | x | x | -1 | x | x
CN=C(Cc1ccccc1)C1=C(O)CC(C)(C)CC1=O | 4 | 53 | -2 | 5 | 87* | 10
N#Cc1c(-c2ccco2)c2c([nH]c1=S)CCCC2 | 1 | x | -3 | 17 | x | 59*
CC(Sc1ccc(Cl)cc1)C(=O)Nc1ccccc1-c1ccccc1 (stereo not drawn) | 3 | -1 | -2 | 3 | 0 | 71*
COC(=O)CNc1c(-c2ccccn2)nc2ccc(Br)cn12 | -59 | 0 | 0 | 55* | -2 | -5
CCCN(Cc1cc2cc(C)ccc2[nH]c1=O)C(=O)c1ccccn1 | -5 | 1 | x | 5 | 0 | 13
CCN(CC)C(=O)Nc1ccc(Br)cc1 | 3 | 2 | 0 | 1 | 1 | 5
C=CCn1c(O)c(N=NC(=O)c2cccnc2)c2cc(Br)ccc21 | -12 | 1 | x | 2 | 0 | 5
Cc1cccc2nc3ccccc3cc12 | x | x | x | 5 | x | x
COc1ccc(C2Nc3ccccc3C(=O)N2O)cc1OC (stereo not drawn) | 93* | 1 | -3 | 6 | 0 | -1
COC(=O)[C@@]1(Cc2ccccc2)[C@H]2c3cc(C(=O)N4CCCC4)n(CCSCCO)c3C[C@H]2CN1C(=O)c1ccccc1 | -13 | -1 | -2 | 1 | -1 | 101*
Cc1ccc(NC(=O)CN2C(=O)S/C(=C\c3cccn3-c3cccc(C(=O)O)c3)C2=O)c(C)c1 | 45 | 0 | 4 | 1 | -1 | 93*
CC(C)(C)c1cc(-c2csc(Nc3ccccc3)[n+]2Cc2ccc(C(=O)O)cc2)cc(C(C)(C)C)c1O | 88* | 1 | x | -2 | 2 | 92*
C[C@@H](NC(=O)[C@@H]1Cc2ccccc2CN1)C(=O)NCC1CCCO1 (stereo partly drawn) | x | x | x | 9 | x | x
CC(=O)Nc1ccc2nc(NC(=O)COc3ccc([N+](=O)[O-])cc3)sc2c1 | 35 | 54 | -1 | 2 | 1 | 56*
CC(=O)Nc1ccc(NC(=O)CCCCCN2C(=O)c3ccccc3C2=O)cc1 | -19 | 0 | -4 | 15 | 1 | -5
COc1cc(C(Nc2ccccn2)c2ccc3ccc(C)nc3c2O)cc(OC)c1O (stereo not drawn) | 11 | 16 | -2 | 38 | -12 | 93*

Screens deposited in PubChem by several laboratories.
